Results filed as inconclusive are left out. Active and inactive are the calls of the source. Calls follow the shape of the dose curve; as a rule, active = well fitted cell-killing curve with a large enough effect; inconclusive = small, poorly fitted or top-dose-only effect, or effect the other way; inactive = no such curve, though single readings can be large or run the other way.
Tested on: PA-1
Assay: Confirmatory qHTS for gynecologic anti-cancer compounds from libraries of approved drugs and bioactive compounds; also: nearly all actives have a fitted effect of over 55% in size
Conditions: gynecologic cancer cell panel viability, ATPlite luminescence, 48 h; series mostly up to 57.6 µM
Procedure, shortened: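 ATP-based luminescent viability (ATPlite) after 48 h drug treatment at 37 °C, 5% CO2, across 57.5 uM–0.977 nM in 1:3 steps. Cells seeded at 1,000 per well 16 h beforehand; IC50 values computed, HEK 293T as selectivity control.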
Potency is read from the fitted curve at half-maximal effect.

SMILES	Potency
Nc1ccc(C(=O)Nc2cccc(-c3nc(N4CCOCC4)c4oc5ncccc5c4n3)c2)cn1	12.2 µM (active)
CN1CCN(Cc2ccc(NC(=O)Nc3ccc(Oc4cc(NC(=O)C5CC5)ncn4)cc3)cc2C(F)(F)F)CC1	0.193 µM (active)
CN[C@@H](C)C(=O)N[C@H]1CN(C(=O)CC(C)C)CC[C@H]2CC[C@@H](C(=O)NC(c3ccccc3)c3ccccc3)N2C1=O	inactive
Cc1ccc(C(=O)Nc2ccc(Oc3cc4cnn(C)c4cc3-c3cn[nH]c3)c(F)c2)c(=O)n1-c1ccc(F)cc1	10.9 µM (active)
Cc1nc(Nc2n[nH]c3c2CN(C(=O)NC(CN(C)C)c2ccccc2)C3(C)C)c2sccc2n1 (stereo not given)	0.0243 µM (active)
CN(C)C/C=C/C(=O)Nc1cc2c(Nc3ccc(F)c(Cl)c3)ncnc2cc1OC1CCOC1 (stereo not given)	9.68 µM (active)
Cc1cc(Nc2nc(N[C@@H](C)c3ccc(F)cc3)c(C#N)cc2F)n[nH]1	3.06 µM (active)
CO[C@@]12[C@H](COC(N)=O)C3=C(C(=O)C(C)=C(N)C3=O)N1C[C@@H]1N[C@@H]12	inactive
CC1=C(/C=C/C(C)=C/C=C/C(C)=C/C(=O)Nc2ccc(O)cc2)C(C)(C)CCC1	4.85 µM (active)
CC(C)CC(=O)Nc1n[nH]c2c1CN(C(=O)C1CCN(C)CC1)C2(C)C	0.172 µM (active)
NS(=O)(=O)c1ccc(Nc2nc(OCC3CCCCC3)c3[nH]cnc3n2)cc1	inactive
CCN(CC)CCOc1ccc(/C(=C(\Cl)c2ccccc2)c2ccccc2)cc1	28.2 µM (active)
COc1cc(-c2nn(C3CCC(N4CCN(C(C)=O)CC4)CC3)c3ncnc(N)c23)ccc1NC(=O)c1cc2ccccc2n1C (stereo not given)	30.6 µM (active)
C=CC(=O)Nc1cc2c(Nc3ccc(F)c(Cl)c3)ncnc2cc1OCCCN1CCOCC1	30.6 µM (active)
Cc1nc(NC(=O)N2CCCC2C(N)=O)sc1-c1ccnc(C(C)(C)C(F)(F)F)c1 (stereo not given)	27.3 µM (active)
C[C@@]1(C(=O)Nc2ccc(F)nc2)CCCN1c1nc(Nc2cc(C3CC3)[nH]n2)c2cccn2n1	0.0343 µM (active)
CC(Oc1ccc2[nH]nc(/C=C/c3cnn(CCO)c3)c2c1)c1c(Cl)cncc1Cl (stereo not given)	1.93 µM (active)
Cc1csc(NC(=O)c2sc3nc4c(c(C(F)(F)F)c3c2N)CCC4)n1	3.43 µM (active)

SMILES	Potency
CCC(=O)N1CCN(c2ccc(-n3c(=O)ccc4cnc5ccc(-c6cnc7ccccc7c6)cc5c43)cc2C(F)(F)F)CC1	0.627 µM (active)
CC(C)(C)C(=O)OCOP(=O)(COCCn1cnc2c(N)ncnc21)OCOC(=O)C(C)(C)C	6.85 µM (active)
S=c1nc[nH]c2nc[nH]c12	3.85 µM (active)
CNC(=O)c1ccccc1Nc1nc(Nc2ccc(N3CCOCC3)cc2OC)ncc1Cl	1.72 µM (active)
CCN1CCN(Cc2ccc(-c3cc4c(NC(C)c5ccccc5)ncnc4[nH]3)cc2)CC1 (stereo not given)	24.3 µM (active)
Cc1ccc(C(=O)N(CCCN)C(c2nc3cc(Cl)ccc3c(=O)n2Cc2ccccc2)C(C)C)cc1 (stereo not given)	0.0172 µM (active)
COc1c(C)c2c(c(O)c1C/C=C(\C)CCC(=O)OCCN1CCOCC1)C(=O)OC2	0.485 µM (active)
O=C1Cc2cc(CCN3CCN(c4nsc5ccccc45)CC3)c(Cl)cc2N1	24.3 µM (active)
CCCS(=O)c1ccc2nc(NC(=O)OC)[nH]c2c1 (stereo not given)	34.3 µM (active)
CCS(=O)(=O)N1CCN(c2ccc(Nc3ncc(C(N)=O)c(NC4CC4)n3)cc2)CC1	3.85 µM (active)
CN(C)c1ccc(-c2nc3ncc(Cl)c(N4CCN(CC(=O)Nc5nccs5)CC4)c3[nH]2)cc1	3.35 µM (active)
Cc1nc(N)ncc1-c1nc(N2CCOCC2)c2sc(C(C)(C)O)cc2n1	6.85 µM (active)
COc1cc2nccc(Oc3ccc(NC(=O)C4(C(=O)Nc5ccc(F)cc5)CC4)cc3)c2cc1OC	10.9 µM (active)
CCCCN(CCCC)C(=O)CN1C[C@H](c2ccc3c(c2)OCO3)[C@@H](C(=O)O)[C@@H]1c1ccc(OC)cc1	inactive
N=C(N)c1ccc(OCCCCCOc2ccc(C(=N)N)cc2)cc1	4.32 µM (active)
O=c1[nH]c(=O)n([C@H]2C[C@H](O)[C@@H](CO)O2)cc1F	0.109 µM (active)
NCCOc1cc(C(=O)Nc2cc(OCCN)c3ccccc3n2)nc(C(=O)Nc2cc(OCCN)c3ccccc3n2)c1	19.3 µM (active)

Reference: PubChem BioAssay AID1345085 (National Center for Advancing Translational Sciences (NCATS), 2018)
